Assay [1] deals with Glutathione peroxidase 1 (Homo sapiens) (UniProt P07203). Briefly: Primary qHTS Assay for Inhibitors of Recombinant Selenoprotein Glutathione Peroxidase 1 (GPX1) (AID 1845191). Further: nearly all actives have a fitted effect of over 65% in size. On activity, negative = inhibition: on the % scale 0 is the no-effect control and ±100 the full control effect. Summed up: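 GR-coupled assay: compounds preincubated 30 min at room temperature with GPX1, then reaction started with CHP; final 10 nM GPX1, 1 mM GSH, 0.5 mM CHP, 0.5 mM NADPH, 100 nM GR, 0.01% BSA, pH 7.5 Tris buffer. NADPH fluorescence (340/450 nm) read at 0 and 15 min.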
(In qHTS, concentration-response curves come from the screen itself.)

For assay [2], the target named is Phospholipid hydroperoxide glutathione peroxidase GPX4 (Homo sapiens) (UniProt P36969). In words: Primary qHTS Assay for Inhibitors of Recombinant Selenoprotein Glutathione Peroxidase 4 (GPX4) (AID 1845192). Further: nearly all actives have a fitted effect of over 65% in size. On activity change, negative = inhibition: series mostly up to about 50 µM; on the % scale 0 is the no-effect control and ±100 the full control effect. Summed up:
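GR-coupled assay: recombinant GPX4 preincubated 30 min with compound at room temperature; final 200 nM GPX4, 1 mM GSH, 0.5 mM cumene hydroperoxide, 0.5 mM NADPH, 100 nM GR, 0.01% BSA, pH 7.5 Tris. NADPH fluorescence (340/450 nm) read at 0 and 15 min.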

Assay [3] has as its target Luciferin 4-monooxygenase (Photinus pyralis) (UniProt P08659). Briefly: Primary firefly luciferase (FLuc) qHTS assay for identification of artifact compounds. (AID 1845220). Further: nearly all actives have a fitted effect of over 60% in size.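 On activity change, negative = inhibition: series mostly up to about 54 µM; plate controls were DMSO vehicle for no effect and no enzyme for full effect.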 The gist of the method:
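Titrated compounds were incubated 15 min at RT, protected from light, with luciferin and ATP at 10 uM; reaction started with 10 nM FLuc, luminescence imaged at 5 min, and concentration-response fitted by Hill equation.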

A short description of assay [4]: Primary fluorescence-based thiol-reactive (MSTI) qHTS assay for identification of artifact compounds. (AID 1845221). Further: nearly all actives have a fitted effect of over 65% in size. Further: potency means the concentration at half of the fitted maximal effect.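 On activity change, negative = thiol reactive: series mostly up to about 54 µM; thiol-reactive compounds lower the probe fluorescence signal.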 Summed up:
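Thiol-reactive compounds detected by quenching of 4 uM MSTI fluorescence (525/598 nm) after 1 h room-temperature dark incubation in PBS pH 7.4, 2% DMSO. qHTS titration; percent inhibition Hill-fitted against Acetyl-MSTI/MSTI controls.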

Assay [5] relates to Nanoluciferase (engineered Oplophorus gracilirostris luciferase). In words: Primary Nanoluciferase (NLuc) qHTS assay for identification of artifact compounds. (AID 1845222).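 Further: NLuc secreted into diluted conditioned medium of S16 cells; series mostly up to about 54 µM; 0% = DMSO and -100% = no enzyme.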 The gist of the method: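 qHTS format, against NLuc in S16 cell-conditioned medium. Nano-Glo substrate 1:100 was added after 15 min at room temperature. Luminescence was taken after a further 5 min.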
Assay [6] is described as follows: Primary redox qHTS assay for identification of artifact compounds. (AID 1845223).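 Further: 0% = DMSO and 100% = reference compound.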 The gist of the method: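 Amplex Red (25 uM) and HRP (250 mU/mL) in HBSS, with compounds for 15 min, then 250 uM DTT for 30 min, room temperature, dark. Fluorescence 525/598 nm read; normalized to DMSO and 10 uM DA3003; Hill fit.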

Each structure is given as a SMILES string. A number with no mark means an inactive call. Records with an inconclusive call do not appear. Calls of active or inactive are those of the source. The call rests on the fitted dose curve; in most records, active means well fitted curve in the direction sought with a large enough effect; inconclusive means small, poorly fitted or top-dose-only effect, or another doubt; inactive means no such curve, though single readings can be large; an effect the other way counts as inactive or inconclusive.

Sequence of Phospholipid hydroperoxide glutathione peroxidase GPX4 (Homo sapiens) (P36969 whole entry, looked up): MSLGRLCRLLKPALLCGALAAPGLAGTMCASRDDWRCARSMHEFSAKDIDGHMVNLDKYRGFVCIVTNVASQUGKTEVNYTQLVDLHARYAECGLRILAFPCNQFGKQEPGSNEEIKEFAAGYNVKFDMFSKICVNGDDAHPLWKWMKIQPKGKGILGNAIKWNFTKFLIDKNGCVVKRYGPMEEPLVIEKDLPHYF
Sequence of Glutathione peroxidase 1 (Homo sapiens) (P07203 whole entry, looked up): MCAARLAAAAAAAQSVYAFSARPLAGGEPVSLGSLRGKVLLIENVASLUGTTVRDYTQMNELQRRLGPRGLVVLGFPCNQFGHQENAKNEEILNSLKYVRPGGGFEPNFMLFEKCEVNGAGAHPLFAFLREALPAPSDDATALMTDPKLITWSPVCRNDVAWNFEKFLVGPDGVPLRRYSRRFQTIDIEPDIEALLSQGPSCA

Regarding `Nc1c(Br)cc(Br)cc1CNC1CCC(O)CC1` (stereo unspecified), the Potency result in assay [1], in assay [2], in assay [3], in assay [4], in assay [5] and in assay [6] was “inactive” in each case.

Take `Cc1coc2c1CC1OC1(C)CCC1OC1(C)C2` (stereo unspecified): the Potency entry in assay [1], in assay [2], in assay [3], in assay [4], in assay [5] and in assay [6] was “inactive” throughout.

For the molecule `COc1cc(C(C)=O)ccc1O[C@@H]1O[C@H](CO[C@@H]2O[C@@H](C)[C@H](O)[C@@H](O)[C@H]2O)[C@@H](O)[C@H](O)[C@H]1O`, the Potency entry in assay [1], in assay [2], in assay [3], in assay [4], in assay [5] and in assay [6] was “inactive” in each case.

On to `CNC(=O)[C@H]1O[C@@H](n2cnc3c(NCc4ccc(N)c(I)c4)ncnc32)[C@H](O)[C@@H]1O`, for which the activity, negative = inhibition is 3.67% [at 9.52 µM] in assay [1] and -0.867% [at 11.6 µM] in assay [5]. In addition, the activity change, negative = inhibition in assay [2] is -1.09% [at 9.73 µM]. For the same molecule, in assay [3], the outcome is “inactive [at 11.6 µM]”. Moreover, the activity change, negative = thiol reactive in assay [4] is 20.2% [at 11.5 µM]. In addition, the redox activity (% of DA3003) in assay [6] is 1.11% [at 11.5 µM].

In the case of `C=C[C@@]1(C)CC(=O)C2[C@](C)(O1)[C@@H](OC(C)=O)[C@@H](O)[C@H]1C(C)(C)CCC[C@]21C` (stereo partly specified), the Potency entry in assay [1] and in assay [2] was “inactive” throughout. Moreover, in assay [3], the outcome was “inactive [at 11.6 µM]”. In assay [4], the activity change, negative = thiol reactive is 58.5% [at 11.5 µM]. Besides, the activity, negative = inhibition in assay [5] is 3.51% [at 11.6 µM]. Further, in assay [6], the redox activity (% of DA3003) is 11% [at 11.5 µM].

With `C=C1CC[C@@H]2[C@](C)(CO[C@@H]3O[C@H](CO)[C@@H](O)[C@H](O)[C@H]3O)CCC[C@@]2(C)[C@@H]1CCC1=CCOC1=O`, the Potency result in assay [1], in assay [2], in assay [3], in assay [4], in assay [5] and in assay [6] was “inactive” in each case.

Take `CC1CCC2(C(=O)OC3OC(COC4OC(CO)C(O)C(O)C4O)C(O)C(O)C3O)CCC3(C)C(=CCC4C5(C)CCC(O)C(C)(C(=O)O)C5CCC43C)C2C1(C)O` (stereo unspecified): the Potency entry in assay [1] and in assay [2] was “inactive” throughout. Also, in assay [3], the activity change, negative = inhibition was -4.02% [at 11.6 µM]. Further, in assay [4], the activity change, negative = thiol reactive is 18.5% [at 11.5 µM]. Further, the activity, negative = inhibition in assay [5] was 3.18% [at 11.6 µM]. Besides, the redox activity (% of DA3003) in assay [6] was 2.59% [at 11.5 µM].

As to `C[C@H](NCc1ccc(OCc2ccccc2F)cc1)C(N)=O`, the Potency result in assay [1], in assay [2], in assay [3], in assay [4], in assay [5] and in assay [6] was “inactive” in each case.

For the molecule `CCCCNC(=O)[C@@H]1Cc2ccccc2N1C(=O)[C@@H](N)CC`, the Potency result in assay [1], in assay [2], in assay [3], in assay [4], in assay [5] and in assay [6] was “inactive” throughout.

Take `CC(C)C1(O[C@@H]2O[C@H](CO)[C@@H](O)[C@H](O)[C@H]2O)CC=C(CO)CC1` (stereo partly specified): the Potency result in assay [1], in assay [2], in assay [3], in assay [5] and in assay [6] was “inactive” in each case. Moreover, the Potency in assay [4] is 11.7 µM (active).

Turning to `CC1OC(O[C@H]2[C@@H](O)C[C@@]3(C)C([C@H](O)C[C@]4(C)C3CC=C3C5CC(C)(C)CC[C@]5(C(=O)OC5OC(CO)C(O)C(O)C5OC5OCC(OC6OCC(OC7OCC(O)C(O)C7O)C(O)C6O)C(OC6OCC(O)(CO)C6O)C5O)CC[C@]34C)[C@]2(C)CO)C(O)C(O)C1O` (stereo partly specified), the activity, negative = inhibition in assay [1] was -3.12% [at 9.52 µM]; in assay [5] it was 3.85% [at 11.6 µM]. Further, the activity change, negative = inhibition in assay [2] is -6.84% [at 9.73 µM]; in assay [3], 2.08% [at 11.6 µM]. Also, the activity change, negative = thiol reactive in assay [4] was 280% [at 11.5 µM]. Also, in assay [6], the redox activity (% of DA3003) was 1.03% [at 11.5 µM].

For `COc1cccc2c1CCC[C@H]2CN(C)CCc1ccc2ccoc2c1`, the Potency result in assay [1], in assay [2], in assay [3], in assay [4], in assay [5] and in assay [6] was “inactive” each time.

With `CC1CCC2(C)C(CC(O)C(O)C23CO3)C1(C)CCC1=CC(O)OC1=O` (stereo unspecified), the Potency entry in assay [1], in assay [2], in assay [3], in assay [4], in assay [5] and in assay [6] was “inactive” each time.

Take `CC(=O)O[C@H]1CC[C@@]2(CI)C(=CC[C@@H]3[C@@H]2CC[C@]2(C)[C@@H]([C@H](C)CCCC(C)C)CC[C@@H]32)C1`: the values for the activity, negative = inhibition in assay [1] and in assay [5] were 1.81% [at 9.52 µM] and -1.76% [at 11.6 µM], respectively. Further, the results for the activity change, negative = inhibition in assay [2] and in assay [3] were 1.73% [at 9.73 µM] and 3.6% [at 11.6 µM], respectively. In addition, the activity change, negative = thiol reactive in assay [4] was -0.863% [at 11.5 µM]. Further, the redox activity (% of DA3003) in assay [6] is -3.63% [at 11.5 µM].

For the molecule `CC(CO[C@@H]1O[C@H](COC(=O)/C=C/c2ccc(O)c(O)c2)[C@@H](O)[C@H](O)[C@H]1O)C1(O)COC(=O)C1` (stereo partly specified), the Potency result in assay [1], in assay [2], in assay [3], in assay [5] and in assay [6] was “inactive” each time. In assay [4], the Potency was 1.84 µM (active).

`CO[C@@H]1COCC[C@@H]1N[C@@H]1CC[C@@](C(=O)N2CCc3ncc(C(F)(F)F)cc3C2)(C(C)C)C1`: the Potency entry in assay [1], in assay [2], in assay [3], in assay [4], in assay [5] and in assay [6] was “inactive” throughout.

On to `CC1(C)O[C@]23C[C@H]1C[C@H](OC(=O)c1ccoc1)[C@]2(C)[C@@H](OC(=O)c1ccoc1)CCC3(C)O` (stereo partly specified), for which the Potency entry in assay [1], in assay [2], in assay [3], in assay [4], in assay [5] and in assay [6] was “inactive” throughout.

In the case of `CC(C)C(=O)O[C@@H]1[C@@H](O)[C@@H](O[C@H]2O[C@H](CO)[C@@H](O)[C@H](O)[C@H]2O)O[C@H](CO)[C@H]1O`, the Potency entry in assay [1], in assay [2], in assay [3], in assay [4], in assay [5] and in assay [6] was “inactive” each time.

`CC(=O)c1c(O)cc2c(c1C)C(=O)CC(O)C2` (stereo unspecified): the Potency entry in assay [1], in assay [2], in assay [3], in assay [5] and in assay [6] was “inactive” each time. In addition, in assay [4], the Potency was 10.6 µM (active).

On to `CC1(C)NC2N(C1=O)c1ccccc1C2(O)CC(C(=O)O)n1cnc2ccccc2c1=O` (stereo unspecified), for which the Potency entry in assay [1], in assay [2], in assay [3], in assay [4], in assay [5] and in assay [6] was “inactive” in each case.

`CC(=O)OC[C@@]12[C@H](O)C[C@]3(C)C(=CCC4[C@@]5(C)CC[C@H](O[C@@H]6O[C@H](C(=O)O)[C@@H](O[C@@H]7O[C@H](CO)[C@@H](O)[C@H](O)[C@H]7O)[C@H](O)[C@H]6O[C@@H]6O[C@H](CO)[C@@H](O)[C@H](O)[C@H]6O)[C@](C)(CO)C5CC[C@]43C)[C@@H]1CC(C)(C)[C@@H](OC(C)=O)[C@@H]2O` (stereo partly specified): the Potency entry in assay [1] and in assay [2] was “inactive” throughout. In addition, the outcome in assay [3] was “inactive [at 11.6 µM]”. Moreover, the activity change, negative = thiol reactive in assay [4] is 182% [at 11.5 µM]. Also, the activity, negative = inhibition in assay [5] was 3.06% [at 11.6 µM]. Also, the redox activity (% of DA3003) in assay [6] is 7.21% [at 11.5 µM].

Source of the values: PubChem BioAssay (NCATS).
